Laboratory results taken from the supplement of paper PMC10849652.
The full data set covers some 7,900 targets. This sample favours those with a hit. About 0.6% of all pairs of compound and target were hits. Unmarked numbers belong to inactive results.

Experiments:
Test in all cases: log2 fold change, soluble protein after heating vs DMSO (PISA); higher = thermal stabilisation; K562 cells, 10 uM, 30 min; active = over 0.2 and 3.5 SD of the protein, either way, in both replicates (recomputed)
[1] = compound: CC1=C(C=C(C=C1)NC(=O)C2=CC(=CC=C2)C(C)(C)C#N)NC3=CC4=C(C=C3)N=CN(C4=O)C
Method in brief: (§1)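 Soluble protein was quantified by TMTpro 16plex LC-MS/MS after channel sums were equalised. It was obtained as the supernatant after 21,000xg for 90 min from pooled aliquots of K562 cells (2×10^6 cells/mL, 10 μM compound, 30 min) heated for 3 min across 48°C-58°C and extracted in PBS with 0.5% NP-40 at 4°C. Thermal stability values are relative to control samples and come from duplicates. They are given as log2 fold changes.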

[2] = compound: CC1=C(C=C(C=C1)NC(=O)C2=CC(=CC=C2)N(C)C)NC(=O)C3=CC=C(C=C3)O
Method in brief: as §1

[3] = compound: CC1=CC=C(C=C1)SC2=C3C=C(SC3=CN=C2)C(=O)N
Method in brief: as §1

[4] = compound: CC1=NC(=CC=C1)C2=C(N=C(N2)C(C)(C)C)C3=CC4=NC=CN=C4C=C3
Method in brief: as §1

Nexturastat A = compound: CCCCN(Cc1ccc(C(=O)NO)cc1)C(=O)Nc1ccccc1 [Nexturastat A]
Method in brief: as §1

vemurafenib = compound: CCCS(=O)(=O)Nc1ccc(F)c(C(=O)c2c[nH]c3ncc(-c4ccc(Cl)cc4)cc23)c1F [vemurafenib]
Method in brief: as §1

[5] = compound: CCCS(=O)(=O)Nc1ccc(F)c(C(=O)c2c[nH]c3ncc(Cl)cc23)c1F
Method in brief: as §1

[6] = compound: CCCc1cc(C)[nH]c(=O)c1CNC(=O)c1cc(-c2ccnc(N3CCN(C)CC3)c2)cc2c1cnn2C(C)C
Method in brief: as §1

givinostat = compound: CCN(CC)Cc1ccc2cc(COC(=O)Nc3ccc(C(=O)NO)cc3)ccc2c1 [givinostat]
Method in brief: as §1

barasertib = compound: CCN(CCCOc1ccc2c(Nc3cc(CC(=O)Nc4cccc(F)c4)[nH]n3)ncnc2c1)CCOP(=O)(O)O [barasertib]
Method in brief: as §1

[7] = compound: CC[C@@H]1C(=O)N(C)c2cnc(Nc3ccc(C(=O)NC4CCN(C)CC4)cc3OC)nc2N1C1CCCC1
Method in brief: as §1

volasertib = compound: CC[C@@H]1C(=O)N(C)c2cnc(Nc3ccc(C(=O)N[C@H]4CC[C@H](N5CCN(CC6CC6)CC5)CC4)cc3OC)nc2N1C(C)C [volasertib]
Method in brief: as §1

[8] = compound: CC[C@H](C)N1C=C(C2=C(C=C(C=C21)C3=CN=C(C=C3)N4CCNCC4)C(=O)NCC5=C(C=C(NC5=O)C)C)C
Method in brief: as §1

epoxomicin = compound: CC[C@H](C)[C@@H](C(=O)N[C@@H]([C@@H](C)O)C(=O)N[C@@H](CC(C)C)C(=O)[C@]1(CO1)C)NC(=O)[C@H]([C@@H](C)CC)N(C)C(=O)C [epoxomicin]
Method in brief: as §1

[9] = compound: CCn1c(C(=O)N(C2CC2)C2CC2)cc2c3c(ncn3C)c(Nc3cc(C)n(C)n3)nc21
Method in brief: as §1

[10] = compound: CCn1cc(-c2ccnc3[nH]c(-c4cccc(CN(C)C)c4)cc23)c(-c2ccc(NC(=O)N(C)C)cc2)n1
Method in brief: as §1

[11] = compound: CN(C)CC(=O)Nc1ccc2[nH]c(=O)c3ccccc3c2c1
Method in brief: as §1

rosiglitazone = compound: CN(CCOC1=CC=C(C=C1)C[C@H]2C(=O)NC(=O)S2)C3=CC=CC=N3 (racemic) [rosiglitazone]
Method in brief: as §1

[12] = compound: CN1C2=C(C3=C1C(=O)N(N=C3)CC4=CC(=CC=C4)N)SC(=C2)S(=O)C
Method in brief: as §1

[13] = compound: CN1CCC(CNc2ccc3ncc(-c4cccc(OC(F)(F)F)c4)n3n2)CC1
Method in brief: as §1

Sequence of UniProt Q15172 (Q15172 whole entry, looked up): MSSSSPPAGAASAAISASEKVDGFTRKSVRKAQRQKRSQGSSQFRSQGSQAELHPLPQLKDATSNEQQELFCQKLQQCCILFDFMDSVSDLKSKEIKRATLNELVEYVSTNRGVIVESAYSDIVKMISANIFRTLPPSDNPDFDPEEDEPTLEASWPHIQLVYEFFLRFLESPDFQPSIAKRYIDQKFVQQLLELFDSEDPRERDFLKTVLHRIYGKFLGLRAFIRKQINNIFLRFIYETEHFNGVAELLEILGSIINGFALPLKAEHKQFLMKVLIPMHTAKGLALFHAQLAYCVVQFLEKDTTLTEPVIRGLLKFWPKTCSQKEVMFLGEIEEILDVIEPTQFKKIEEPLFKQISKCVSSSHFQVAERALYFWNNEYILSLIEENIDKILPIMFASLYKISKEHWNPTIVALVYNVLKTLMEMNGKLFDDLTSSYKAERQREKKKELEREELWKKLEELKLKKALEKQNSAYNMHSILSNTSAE
Sequence of UniProt P46019 (P46019 whole entry, looked up): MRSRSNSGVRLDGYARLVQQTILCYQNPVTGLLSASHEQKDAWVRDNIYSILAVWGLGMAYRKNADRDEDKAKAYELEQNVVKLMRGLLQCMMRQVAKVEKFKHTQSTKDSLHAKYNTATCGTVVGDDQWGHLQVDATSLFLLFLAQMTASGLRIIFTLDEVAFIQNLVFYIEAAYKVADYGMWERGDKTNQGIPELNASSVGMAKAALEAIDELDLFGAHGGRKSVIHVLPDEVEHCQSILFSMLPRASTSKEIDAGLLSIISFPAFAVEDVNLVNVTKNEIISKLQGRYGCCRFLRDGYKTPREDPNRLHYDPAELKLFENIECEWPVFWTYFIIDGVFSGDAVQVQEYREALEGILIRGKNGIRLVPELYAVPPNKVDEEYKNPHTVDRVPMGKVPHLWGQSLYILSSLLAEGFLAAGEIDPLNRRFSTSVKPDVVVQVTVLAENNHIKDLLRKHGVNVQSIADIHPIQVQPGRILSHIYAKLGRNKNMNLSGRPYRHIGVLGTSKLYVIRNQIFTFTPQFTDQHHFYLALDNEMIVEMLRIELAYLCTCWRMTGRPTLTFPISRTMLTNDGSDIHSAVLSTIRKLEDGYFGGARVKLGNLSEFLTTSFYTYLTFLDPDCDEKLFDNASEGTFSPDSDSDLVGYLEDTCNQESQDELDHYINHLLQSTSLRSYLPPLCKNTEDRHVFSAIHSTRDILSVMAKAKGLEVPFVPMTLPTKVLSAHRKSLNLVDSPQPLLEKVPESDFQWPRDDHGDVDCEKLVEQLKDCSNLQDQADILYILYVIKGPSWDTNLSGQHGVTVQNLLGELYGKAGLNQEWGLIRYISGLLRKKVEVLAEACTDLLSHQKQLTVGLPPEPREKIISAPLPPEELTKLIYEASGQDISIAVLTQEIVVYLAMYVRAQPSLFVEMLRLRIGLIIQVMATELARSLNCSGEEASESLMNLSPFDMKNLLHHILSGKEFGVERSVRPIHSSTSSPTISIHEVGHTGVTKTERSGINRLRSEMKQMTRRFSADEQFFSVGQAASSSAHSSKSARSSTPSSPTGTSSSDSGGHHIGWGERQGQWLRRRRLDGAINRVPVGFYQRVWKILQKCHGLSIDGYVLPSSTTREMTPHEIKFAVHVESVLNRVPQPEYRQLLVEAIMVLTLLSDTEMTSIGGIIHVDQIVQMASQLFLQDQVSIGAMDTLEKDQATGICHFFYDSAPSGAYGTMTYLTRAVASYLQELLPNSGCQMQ
Sequence of UniProt Q8NEB9 (Q8NEB9 whole entry, looked up): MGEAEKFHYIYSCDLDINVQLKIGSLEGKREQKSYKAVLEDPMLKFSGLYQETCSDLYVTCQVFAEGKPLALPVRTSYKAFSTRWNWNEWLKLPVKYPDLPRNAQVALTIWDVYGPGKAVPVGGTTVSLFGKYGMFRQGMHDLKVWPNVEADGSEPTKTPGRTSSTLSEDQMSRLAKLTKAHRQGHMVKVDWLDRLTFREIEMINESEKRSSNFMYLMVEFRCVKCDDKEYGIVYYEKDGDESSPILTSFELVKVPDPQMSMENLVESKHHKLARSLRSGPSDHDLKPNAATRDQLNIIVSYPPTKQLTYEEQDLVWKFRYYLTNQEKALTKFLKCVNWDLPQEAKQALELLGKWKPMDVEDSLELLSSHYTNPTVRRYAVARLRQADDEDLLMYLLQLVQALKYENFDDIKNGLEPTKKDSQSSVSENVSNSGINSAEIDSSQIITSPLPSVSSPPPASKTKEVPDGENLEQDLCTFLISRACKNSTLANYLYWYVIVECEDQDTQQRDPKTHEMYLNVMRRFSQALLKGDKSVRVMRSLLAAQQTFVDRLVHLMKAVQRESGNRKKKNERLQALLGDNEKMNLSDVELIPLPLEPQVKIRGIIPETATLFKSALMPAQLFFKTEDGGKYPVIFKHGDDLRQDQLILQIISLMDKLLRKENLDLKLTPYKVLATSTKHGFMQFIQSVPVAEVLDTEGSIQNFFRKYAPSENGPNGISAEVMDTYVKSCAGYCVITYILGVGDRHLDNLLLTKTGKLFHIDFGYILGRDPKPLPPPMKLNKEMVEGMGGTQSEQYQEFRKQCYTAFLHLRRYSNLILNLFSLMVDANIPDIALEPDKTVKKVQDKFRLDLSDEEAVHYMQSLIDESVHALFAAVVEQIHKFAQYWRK
Sequence of UniProt Q9P2B2 (Q9P2B2 whole entry, looked up): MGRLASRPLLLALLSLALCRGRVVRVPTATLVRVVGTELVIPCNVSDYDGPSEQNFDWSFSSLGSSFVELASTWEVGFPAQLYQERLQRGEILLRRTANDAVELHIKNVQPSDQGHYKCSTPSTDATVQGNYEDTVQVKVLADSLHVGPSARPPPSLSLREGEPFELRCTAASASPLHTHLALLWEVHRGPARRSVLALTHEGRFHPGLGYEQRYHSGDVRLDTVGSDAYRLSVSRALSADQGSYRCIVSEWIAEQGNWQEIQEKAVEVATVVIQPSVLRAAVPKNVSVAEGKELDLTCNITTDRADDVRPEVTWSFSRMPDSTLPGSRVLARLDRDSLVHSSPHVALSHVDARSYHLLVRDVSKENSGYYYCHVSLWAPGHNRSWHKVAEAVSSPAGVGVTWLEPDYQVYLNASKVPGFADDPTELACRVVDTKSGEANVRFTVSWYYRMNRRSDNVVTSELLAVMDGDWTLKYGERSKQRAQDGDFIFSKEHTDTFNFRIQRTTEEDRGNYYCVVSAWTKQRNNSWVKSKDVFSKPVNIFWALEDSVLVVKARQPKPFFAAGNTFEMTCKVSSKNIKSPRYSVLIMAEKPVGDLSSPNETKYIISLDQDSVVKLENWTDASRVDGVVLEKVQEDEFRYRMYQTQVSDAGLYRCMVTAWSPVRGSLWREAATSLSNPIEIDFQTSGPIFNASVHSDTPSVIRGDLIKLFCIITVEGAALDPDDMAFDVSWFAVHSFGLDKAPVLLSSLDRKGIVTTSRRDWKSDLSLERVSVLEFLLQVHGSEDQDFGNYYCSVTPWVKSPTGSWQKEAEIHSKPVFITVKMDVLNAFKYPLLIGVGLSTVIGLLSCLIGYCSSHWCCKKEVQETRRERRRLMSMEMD
Sequence of UniProt Q96AD5 (Q96AD5 whole entry, looked up): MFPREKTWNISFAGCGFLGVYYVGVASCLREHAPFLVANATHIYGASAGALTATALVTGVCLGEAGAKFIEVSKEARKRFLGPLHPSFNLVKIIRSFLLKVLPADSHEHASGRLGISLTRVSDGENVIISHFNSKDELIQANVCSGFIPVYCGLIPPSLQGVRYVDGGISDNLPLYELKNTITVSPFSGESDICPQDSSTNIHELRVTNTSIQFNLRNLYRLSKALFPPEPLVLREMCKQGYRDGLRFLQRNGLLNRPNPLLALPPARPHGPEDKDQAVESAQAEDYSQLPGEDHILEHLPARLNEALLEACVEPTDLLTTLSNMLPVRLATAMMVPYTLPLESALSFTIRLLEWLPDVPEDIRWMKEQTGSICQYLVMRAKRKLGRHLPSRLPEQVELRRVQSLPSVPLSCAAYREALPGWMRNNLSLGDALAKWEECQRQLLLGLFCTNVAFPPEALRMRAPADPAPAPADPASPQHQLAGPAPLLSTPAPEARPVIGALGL
Sequence of UniProt P62136 (P62136 whole entry, looked up): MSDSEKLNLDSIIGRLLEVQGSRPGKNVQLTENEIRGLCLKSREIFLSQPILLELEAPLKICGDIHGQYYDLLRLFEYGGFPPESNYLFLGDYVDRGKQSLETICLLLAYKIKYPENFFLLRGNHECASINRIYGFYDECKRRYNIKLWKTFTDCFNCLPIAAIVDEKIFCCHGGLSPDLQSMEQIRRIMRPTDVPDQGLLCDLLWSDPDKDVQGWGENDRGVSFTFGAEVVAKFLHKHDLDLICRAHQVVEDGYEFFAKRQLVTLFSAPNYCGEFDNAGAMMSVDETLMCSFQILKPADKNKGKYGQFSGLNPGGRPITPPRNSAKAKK
Sequence of UniProt Q5VTL8 (Q5VTL8 whole entry, looked up): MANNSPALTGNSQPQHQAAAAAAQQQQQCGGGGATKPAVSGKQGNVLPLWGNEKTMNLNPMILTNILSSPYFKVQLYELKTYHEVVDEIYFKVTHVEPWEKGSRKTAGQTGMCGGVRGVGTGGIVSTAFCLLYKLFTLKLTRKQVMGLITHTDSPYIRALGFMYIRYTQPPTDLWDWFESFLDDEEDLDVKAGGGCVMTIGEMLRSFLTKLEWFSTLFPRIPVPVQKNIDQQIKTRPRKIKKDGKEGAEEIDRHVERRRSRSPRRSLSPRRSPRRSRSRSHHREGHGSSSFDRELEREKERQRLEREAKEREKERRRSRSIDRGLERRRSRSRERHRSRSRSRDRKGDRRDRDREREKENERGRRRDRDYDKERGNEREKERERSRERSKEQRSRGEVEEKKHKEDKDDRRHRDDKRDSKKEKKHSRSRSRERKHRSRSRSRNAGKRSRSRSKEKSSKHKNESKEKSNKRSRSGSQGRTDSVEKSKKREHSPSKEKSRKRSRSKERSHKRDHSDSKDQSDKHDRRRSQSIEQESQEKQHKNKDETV

| Target | log2 fold change [1] | log2 fold change [2] | log2 fold change [3] | log2 fold change [4] | log2 fold change (Nexturastat A) | log2 fold change (vemurafenib) | log2 fold change [5] | log2 fold change [6] | log2 fold change (givinostat) | log2 fold change (barasertib) | log2 fold change [7] | log2 fold change (volasertib) | log2 fold change [8] | log2 fold change (epoxomicin) | log2 fold change [9] | log2 fold change [10] | log2 fold change [11] | log2 fold change (rosiglitazone) | log2 fold change [12] | log2 fold change [13] |
| --- | --- | --- | --- | --- | --- | --- | --- | --- | --- | --- | --- | --- | --- | --- | --- | --- | --- | --- | --- | --- |
| PNPLA2 (UniProt Q96AD5) | 0.009 | -0.017 | -0.003 | 0.008 | -0.021 | -0.017 | 0.053 | 0.026 | 0.036 | -0.092 | 0.11 | 0.126 | 0.015 | -0.041 | 0.013 | 0.156 | -0.044 | -0.155 | -0.025 | -0.068 |
| PTGFRN (UniProt Q9P2B2) | -0.044 | -0.025 | 0.006 | -0.012 | -0.021 | 0.013 | -0.045 | -0.03 | 0.007 | -0.043 | 0.032 | 0.008 | 0 | 0.014 | 0.022 | -0.049 | -0.01 | 0.025 | -0.104 | 0.181 |
| PRPF38B (UniProt Q5VTL8) | -0.001 | 0.001 | -0.012 | 0.015 | -0.011 | 0.043 | 0.042 | -0.006 | 0.007 | 0.012 | -0.152 | -0.231 | 0.015 | -0.002 | -0.012 | -0.02 | -0.01 | 0.009 | 0.018 | -0.073 |
| PIK3C3 (UniProt Q8NEB9) | 0.003 | 0.015 | -0.046 | -0.085 | 0.54 (active) | -0.001 | 0.02 | -0.051 | 0.088 | -0.015 | 0.16 | 0.153 | 0.023 | -0.071 | 0.044 | -0.117 | -0.03 | -0.022 | 0.025 | 0.015 |
| PMM2 (UniProt O15305) | -0.102 | 0.021 | -0.014 | -0.009 | -0.124 | -0.04 | -0.009 | -0.055 | 0.015 | 0.003 | -0.03 | -0.021 | 0.026 | -0.021 | -0.003 | -0.002 | -0.049 | 0.037 | -0.076 | -0.049 |
| PHAX (UniProt Q9H814) | -0.019 | 0.013 | 0.022 | -0.043 | 0.02 | 0.002 | -0.019 | -0.045 | -0.076 | -0.008 | -0.03 | -0.106 | 0.027 | -0.041 | 0.014 | 0.111 | 0.011 | -0.007 | -0.054 | 0.042 |
| PHKA2 (UniProt P46019) | 0.028 | 0 | 0.028 | 0.053 | -0.038 | -0.014 | 0.052 | -0.07 | 0.048 | 0.057 | -0.049 | -0.094 | -0.174 | 0.071 | -0.047 | -0.029 | 0.01 | 0.026 | -0.002 | -0.35 (active) |
| PPT1 (UniProt P50897) | -0.017 | 0.009 | 0.046 | 0.013 | -0.081 | 0 | -0.003 | -0.107 | -0.022 | -0.017 | -1.41 (active) | -1.9 (active) | -0.041 | 0.014 | 0.015 | 0.01 | -0.009 | -0.008 | -0.035 | -0.925 (active) |
| PSMD12 (UniProt O00232) | 0.066 | -0.004 | -0.005 | -0.011 | 0.047 | -0.031 | 0.009 | 0.052 | -0.002 | -0.044 | 0.03 | 0.158 | 0.02 | -0.278 | -0.008 | 0.017 | -0.007 | -0.038 | 0.01 | 0.062 |
| PPP2R5A (UniProt Q15172) | -0.014 | -0.039 | 0.032 | 0.051 | -0.017 | 0.061 | 0.146 | -0.003 | 0.026 | 0.002 | -0.099 | -0.295 (active) | 0.097 | 0.067 | 0.012 | -0.046 | 0.072 | 0.112 | -0.049 | -0.305 (active) |
| POLR2A (UniProt P24928) | -0.009 | -0.049 | 0.064 | 0.018 | 0.001 | 0.002 | 0.071 | -0.023 | -0.024 | 0.024 | 0.093 | -0.034 | 0.006 | 0.004 | -0.058 | 0.022 | 0.041 | 0.007 | -0.052 | 0.156 |
| PSMD11 (UniProt O00231) | 0.048 | -0.005 | 0.017 | -0.006 | 0.124 | -0.031 | 0.058 | 0.047 | -0.027 | -0.056 | 0.011 | 0.187 | 0.036 | -0.262 | -0.016 | 0 | 0 | -0.016 | 0.018 | 0.053 |
| PPP1CA (UniProt P62136) | -0.024 | -0.019 | -0.071 | 0.164 | -0.09 | -0.023 | -0.05 | 0 | -0.009 | 0.035 | -0.014 | -0.061 | 0.003 | 0.02 | 0.011 | -0.041 | -0.033 | 0.015 | -0.077 | 0.011 |
| POP1 (UniProt Q99575) | 0.03 | -0.001 | 0.004 | -0.02 | -0.011 | -0.004 | 0.021 | 0.018 | -0.009 | -0.042 | 0.069 | 0.092 | 0.02 | -0.001 | 0.006 | 0.028 | -0.019 | -0.025 | -0.009 | 0.075 |
| POLA2 (UniProt Q14181) | 0.073 | 0.044 | -0.037 | 0.061 | -0.011 | 0.034 | 0.048 | -0.02 | 0.021 | 0.021 | -0.114 | -0.328 (active) | 0.051 | 0.022 | -0.008 | -0.109 | 0.1 | 0.061 | -0.057 | -0.22 |
| PAK4 (UniProt O96013) | -0.154 | 0.06 | -0.017 | -0.017 | -0.027 | -0.035 | -0.026 | -0.141 | -0.01 | 0.027 | -0.026 | -0.088 | -0.026 | -0.017 | 0.009 | -0.059 | -0.012 | 0.062 | 0.049 | -0.083 |
